The source made the active and inactive calls. How the source made its calls: active means hit-call score of the fitted dose curve at least 0.9, where 1 is the maximum; inactive means score below 0.9.
What follows are compounds tested against Retinoic acid receptor alpha (Homo sapiens) (UniProt P10276) (assay: ATG_DR5_RAR_CIS: Attagene CIS-FACTORIAL HepG2 Assay for human Retinoic Acid Receptor Alpha (RARE), DR5 submotif (AID 2282934)). Conditions: HepG2 Attagene cis-factorial RARE DR5 reporter, mRNA; actives raise or lower the signal.
Sequence of Retinoic acid receptor alpha (Homo sapiens) (P10276 whole entry, looked up): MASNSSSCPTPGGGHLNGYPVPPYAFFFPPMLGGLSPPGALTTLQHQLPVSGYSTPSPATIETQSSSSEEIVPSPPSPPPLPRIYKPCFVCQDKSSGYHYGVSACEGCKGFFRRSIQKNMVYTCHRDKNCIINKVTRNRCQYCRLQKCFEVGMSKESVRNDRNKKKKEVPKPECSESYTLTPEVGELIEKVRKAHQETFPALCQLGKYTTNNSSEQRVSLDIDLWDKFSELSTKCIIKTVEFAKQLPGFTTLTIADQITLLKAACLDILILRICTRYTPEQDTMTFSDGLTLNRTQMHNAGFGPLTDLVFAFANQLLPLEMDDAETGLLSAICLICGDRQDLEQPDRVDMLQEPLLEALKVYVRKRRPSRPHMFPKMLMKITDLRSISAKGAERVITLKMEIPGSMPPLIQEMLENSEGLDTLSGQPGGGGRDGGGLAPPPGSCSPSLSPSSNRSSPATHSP
Method: ATG_CIS is a cell-based, multiplexed-readout assay that uses HepG2, a human liver cell line, with measurements taken at 24 hours after chemical dosing in a 24-well plate.ATG_DR5_RAR_CIS is one of 52 assay component(s) measured or calculated from the ATG_CIS assay. It is designed to make measurements of mRNA induction, a form of inducible reporter, as detected with fluorescence intensity signals by Reverse transcription polymerase chain reaction (RT-PCR) and Capillary electrophoresis technology.Data from the assay component ATG_DR5_RAR_CIS was analyzed into 1 assay endpoint. This assay endpoint, ATG_DR5_CIS, was analyzed with bidirectional fitting relative to DMSO as the negative control and baseline of activity. Using a type of inducible reporter, measures of mRNA for gain or loss-of-signal activity can be used to understand the reporter gene at the transcription factor-level as they relate to the gene RARA and RARB and RARG. Furthermore, this assay endpoint can be referred to as a primary readout, because this assay has produced multiple assay endpoints where this one serves a reporter gene function. To generalize the intended target to other relatable targets, this assay endpoint is annotated to the nuclear receptor intended target family, where the subfamily is non-steroidal.
Human liver HepG2 cells are transiently transfected with multiple reporter transcription units (MRTUs) in 6-well plates using FuGene 6 reagent (Roche; 3 ml FuGene/1 mg DNA). The MRTU constructs are regulated by a cis-regulating element (promoter). […] A major difference between the CIS and TRANS system is that in CIS activities of endogenous TFs are measured, whereas the TRANS assay evaluates changes in activities of exogenous, chimeric NR-Gal4 proteins. […] At the end of 24 hour incubation, total RNA was isolated using TriZol reagent (Invitrogen). The isolated RNA is then reverse-transcribed using oligo(dT) primer and Mo-MLV reverse transcriptase (Invitrogen) with DNAse I (Ambion) treatment for 30 min. The one-tenth of the produced cDNA was amplified by PCR using Taq DNA polymerase (Invitrogen) and two reporter sequence-specific primers. The PCR products were fluorescently labeled by primer extension with 6-arboxyfluorescein (6-FAM) 5'-labeled reporter sequence-specific primer (2 min at 95 C, 20 s at 68 C and 10 min at 72 C) and these products were digested with 5U of HpaI (New England Biolabs) for 2h at 37 C. The fragments were purified using Qiaquick PCR columns (Qiagen), analyzed on an ABI 3130xL genetic analyzer (Applied Biosystems) with peak positions identified by using a set of X-rhodamine (ROX)-labeled MapMarker1000 molecular weight standards (BioVentures). The raw capillary electrophoresis data was processed using Attagraph software (Attagene).

outcome, inactive:
CCCCCCOC(=O)CCCCC
CCCCCOC(=O)CCC
O=C[C@H](O)[C@H](O)[C@H](O)CO
CC1(CO)CN(c2ccccc2)NC1=O (stereo not given)
CC(CN1c2ccccc2Sc2ccccc21)N(C)C (stereo not given)
COc1ccc(Cl)cc1C
CC(C)C[C@H]1C(=O)N2CCC[C@H]2[C@]2(O)O[C@](NC(=O)[C@@H]3C=C4c5cccc6[nH]c(Br)c(c56)C[C@H]4N(C)C3)(C(C)C)C(=O)N12
CCCCCCCCCCCCCCCC(=O)O
CN(C)C(=N)N=C(N)N
[Ca+2]
CO[Si](CCCn1c(=O)n(CCC[Si](OC)(OC)OC)c(=O)n(CCC[Si](OC)(OC)OC)c1=O)(OC)OC
O=C(Oc1ccccc1)c1ccc(O)cc1
COC(C)CCO (stereo not given)
Cc1ccc2ccccc2n1
C/C=C(\C)C(=O)OCc1ccccc1
O=c1oc(=O)c2cc3c(=O)oc(=O)c3cc12
O=C[C@@H](O)[C@H](O)[C@H](O)CO
CC(=O)C(=O)O
CCCCCCCCCCCCN(CCCCCCCCCCCC)CCCCCCCCCCCC
CCCCOCCOCCSC#N
CCCC[n+]1ccccc1
O=S(=O)(O)c1cccc2c(S(=O)(=O)O)cccc12
CCC(C)CCCC(C)(C)O (stereo not given)
O=C(O)CN(CCN(CC(=O)O)CC(=O)O)CCN(CC(=O)O)CC(=O)O
CC1CCC(C(C)CS)CC1S (stereo not given)
C=C[C@@H](C)CCC=C(C)C
CNC[C@H](O)c1cccc(O)c1
NCCNCCN
CCCC(=O)OCCC(C)CCC=C(C)C (stereo not given)
O=c1[nH]c(=O)n([C@H]2CCCO2)cc1F
C=O
CC(C)=CCCC(C)=CCCC(C)=CCO
CCCCNC(=O)NS(=O)(=O)c1ccc(N)cc1
CCCCCC(CO)CCC (stereo not given)
CCCCCNCCCCC
O=S(=O)(O)NC1CCCCC1
Cc1cccc(Nc2ccccc2C(=O)O)c1C
CSc1nc(NC2CC2)nc(NC(C)(C)C)n1
CC1(C)OC[C@@H]2O[C@@]3(C(=O)O)OC(C)(C)O[C@H]3[C@@H]2O1
OCCOc1cccc(OCCO)c1

From PubChem BioAssay (EPA / NIEHS)
